Laboratory results: PubChem BioAssay (NCATS)
Where “and” joins values, the source holds several entries; their conditions need not be identical. Identical values can stand only once. Results filed as inconclusive are left out. A call without a number means that no potency is given here. Calls of active or inactive are those of the source. Unless noted, the call rests on the fitted dose curve; in most records, active means well fitted inhibition curve with a large enough effect; inconclusive means small, poorly fitted or top-dose-only effect; inactive means flat fitted curve, though single readings scatter.

tested on: not listed separately; experiment: qHTS assay for small molecule antagonists of retinoid X receptor alpha signaling (AID 588546; active means well fitted inhibition curve with a large enough effect in the signal ratio, with a control signal flat, not every such curve was filed as active; the % refers to the signal ratio;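 on max response: cells stimulated with 9-cis-retinoic acid as agonist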); conditions: HEK293T RXRa-UAS-bla, beta-lactamase ratio, antagonist mode; measured here: W530 green channel, cytotoxicity proxy
In short: (§1)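 Beta-lactamase reporter inhibition, read as CCF4 fluorescence ratio (ex 405, em 460/530 nm) after 2 h at RT. HEK293T UAS-bla cells, 2500/well, were stimulated with 9-cis-RA at 500 or 100 nM final alongside test compound for 18 h at 37 C.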
Potency means the concentration at half of the fitted maximal effect.

Q: For `[O]=[Cr](=[O])([OH])[O][Cr](=[O])(=[O])[OH]`, which max response is on record?
A: The max response was 7.42% and 14.4%.

Q: For `O=C1C2CC=CCC2C(=O)N1SC(Cl)(Cl)Cl` (centres undefined), which max response is on record?
A: The max response was -2.91%.

Q: For `O=[N+]([O-])c1ccc(F)c([N+](=O)[O-])c1`, which max response is on record?
A: The max response was -4.46%.

Q: With `C[CH2][Hg][S]c1ccccc1C(=O)O` as the molecule, how does the max response read?
A: Its max response is -29.7%.

Q: Which max response does the source give for `CC[C@H](C)[C@H]1O[C@]2(C=C[C@@H]1C)C[C@@H]1C[C@@H](C/C=C(\C)[C@@H](O[C@H]3C[C@H](OC)[C@@H](O[C@H]4C[C@H](OC)[C@@H](O)[C@H](C)O4)[C@H](C)O3)[C@@H](C)/C=C/C=C3\CO[C@@H]4[C@H](O)C(C)=C[C@@H](C(=O)O1)[C@]34O)O2` here?
A: Its max response is -21.4%.

molecular target: Retinoic acid receptor RXR-alpha (Homo sapiens) (UniProt P19793); experiment: as above; conditions: HEK293T RXRa-UAS-bla, beta-lactamase ratio, antagonist mode
Sequence (P19793 whole entry, looked up): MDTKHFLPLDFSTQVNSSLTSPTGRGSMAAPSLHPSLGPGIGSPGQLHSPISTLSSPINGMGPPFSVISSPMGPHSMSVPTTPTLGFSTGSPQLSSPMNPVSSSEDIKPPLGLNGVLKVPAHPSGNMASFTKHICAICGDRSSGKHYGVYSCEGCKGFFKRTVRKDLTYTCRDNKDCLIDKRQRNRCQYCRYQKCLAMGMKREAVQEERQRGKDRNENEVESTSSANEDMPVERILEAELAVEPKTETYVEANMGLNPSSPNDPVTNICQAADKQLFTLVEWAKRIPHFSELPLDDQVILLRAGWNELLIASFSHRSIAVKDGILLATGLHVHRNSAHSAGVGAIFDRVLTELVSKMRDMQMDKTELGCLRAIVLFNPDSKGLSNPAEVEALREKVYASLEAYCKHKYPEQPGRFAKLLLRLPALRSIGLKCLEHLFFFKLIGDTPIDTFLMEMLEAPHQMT
In short: as §1

Q: Which max response does the source give for `[O]=[Cr](=[O])([OH])[O][Cr](=[O])(=[O])[OH]` here?
A: Its max response is -10.4% (inactive) and -3.4% (inactive).

Q: Which max response does the source give for `O=C1C2CC=CCC2C(=O)N1SC(Cl)(Cl)Cl` (centres undefined) here?
A: The max response was 15% (inactive).

Q: With `O=[N+]([O-])c1ccc(F)c([N+](=O)[O-])c1` as the molecule, how does the max response read?
A: The max response was 1.55% (inactive).

Q: Which Potency does the source give for `C[CH2][Hg][S]c1ccccc1C(=O)O` here?
A: The Potency was 2.24 µM (active).

Q: With `CC[C@H](C)[C@H]1O[C@]2(C=C[C@@H]1C)C[C@@H]1C[C@@H](C/C=C(\C)[C@@H](O[C@H]3C[C@H](OC)[C@@H](O[C@H]4C[C@H](OC)[C@@H](O)[C@H](C)O4)[C@H](C)O3)[C@@H](C)/C=C/C=C3\CO[C@@H]4[C@H](O)C(C)=C[C@@H](C(=O)O1)[C@]34O)O2` as the molecule, how does the Potency read?
A: The Potency was 12.6 µM (active).

molecular target: Voltage-gated inwardly rectifying potassium channel KCNH2 (Homo sapiens) (UniProt Q12809); experiment: qHTS Assay for Small Molecule Inhibitors of the Human hERG Channel Activity (AID 588834); conditions: U2OS BacMam hERG, FluxOR thallium flux fluorescence; series mostly up to 46.1 µM;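 further: lower thallium flux fluorescence means stronger hERG block; nearly all actives have a fitted effect of over 50% in size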
Sequence (Q12809 whole entry, looked up): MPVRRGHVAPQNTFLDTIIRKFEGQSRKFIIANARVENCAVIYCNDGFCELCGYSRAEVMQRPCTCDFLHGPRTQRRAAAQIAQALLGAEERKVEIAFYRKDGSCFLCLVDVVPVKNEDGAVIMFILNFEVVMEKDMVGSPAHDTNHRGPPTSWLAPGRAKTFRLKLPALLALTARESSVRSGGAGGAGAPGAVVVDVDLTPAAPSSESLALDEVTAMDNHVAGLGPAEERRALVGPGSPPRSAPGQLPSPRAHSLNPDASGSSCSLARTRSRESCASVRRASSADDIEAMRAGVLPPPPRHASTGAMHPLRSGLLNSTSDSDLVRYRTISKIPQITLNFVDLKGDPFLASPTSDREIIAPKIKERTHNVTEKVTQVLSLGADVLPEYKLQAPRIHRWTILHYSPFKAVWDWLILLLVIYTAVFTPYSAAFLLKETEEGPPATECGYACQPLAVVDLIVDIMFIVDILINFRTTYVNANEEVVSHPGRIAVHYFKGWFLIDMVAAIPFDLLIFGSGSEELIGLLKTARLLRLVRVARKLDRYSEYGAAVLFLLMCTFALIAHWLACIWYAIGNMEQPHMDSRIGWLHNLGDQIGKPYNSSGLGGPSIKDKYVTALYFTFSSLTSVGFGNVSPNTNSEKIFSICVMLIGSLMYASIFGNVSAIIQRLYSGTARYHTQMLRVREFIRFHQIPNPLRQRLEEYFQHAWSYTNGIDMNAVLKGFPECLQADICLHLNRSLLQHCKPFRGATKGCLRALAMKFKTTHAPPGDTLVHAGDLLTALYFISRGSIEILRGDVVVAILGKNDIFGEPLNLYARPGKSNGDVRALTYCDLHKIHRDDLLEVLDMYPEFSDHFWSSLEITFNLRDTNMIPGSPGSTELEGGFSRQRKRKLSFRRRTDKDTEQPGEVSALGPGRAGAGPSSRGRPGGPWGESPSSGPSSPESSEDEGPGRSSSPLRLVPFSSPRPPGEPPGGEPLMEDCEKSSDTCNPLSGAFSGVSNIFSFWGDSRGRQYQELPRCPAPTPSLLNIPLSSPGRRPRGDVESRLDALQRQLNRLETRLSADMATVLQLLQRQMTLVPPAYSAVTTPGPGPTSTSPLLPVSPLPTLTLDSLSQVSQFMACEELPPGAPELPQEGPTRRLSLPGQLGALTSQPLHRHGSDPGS
In short: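 Measured: FluxOR fluorescence after thallium stimulation in U2OS cells transduced with hERG by baculovirus. Compounds pre-incubated around 10 min; medium Opti-MEM with 2% FCS. AC50 from Hill equation.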

Q: With `[O]=[Cr](=[O])([OH])[O][Cr](=[O])(=[O])[OH]` as the molecule, how does the Potency read?
A: Its Potency is “inactive”.

Q: With `COc1ccc2c3c1O[C@H]1[C@@H](O)C=C[C@H]4[C@@H](C2)NCC[C@@]341` as the molecule, how does the Potency read?
A: The Potency was “inactive”.

Q: Which Potency does the source give for `CCCn1c(=O)c2[nH]c(C3CCCC3)nc2n(CCCOC(=O)c2ccc(S(=O)(=O)F)cc2)c1=O` here?
A: Its Potency is 14.1 µM (active).

Q: With `O=C1C2CC=CCC2C(=O)N1SC(Cl)(Cl)Cl` (centres undefined) as the molecule, how does the Potency read?
A: Its Potency is 25.1 µM (active) and 28.2 µM (active).

Q: Which Potency does the source give for `CC(N)[C@H](O)c1ccc(O)c(O)c1` (some centres undefined) here?
A: Its Potency is “inactive”.

Q: For `[2H]C([2H])([2H])[C@H](N)Cc1ccccc1`, which Potency is on record?
A: The Potency was “inactive”.

Q: With `CC1(C)S[C@@H]2[C@H](N)C(=O)N2[C@H]1C(=O)O` as the molecule, how does the Potency read?
A: The Potency was “inactive”.

Q: Which Potency does the source give for `NC(N)=Nc1ccc2[nH]c3c(c2c1)C[C@@]1(O)[C@H]2Cc4ccc(O)c5c4[C@@]1(CCN2CC1CC1)[C@H]3O5` here?
A: The Potency was “inactive”.

Q: Which Potency does the source give for `OC[C@@H](O)[C@H]1O[C@@H]2O[C@H](C(Cl)(Cl)Cl)O[C@@H]2[C@H]1O` here?
A: The Potency was “inactive”.

Q: With `CCOC(=O)/C=C(C)/C=C/C[C@@H](C)CCCC(C)C` as the molecule, how does the Potency read?
A: The Potency was “inactive”.

Q: For `Cc1cccc(C(C)c2cnc[nH]2)c1C` (centres undefined), which Potency is on record?
A: The Potency was “inactive”.

Q: Which Potency does the source give for `CNc1ccc(C(=O)CC(O)CCC(C)C2OC(=O)CC(O)CC(=O)CC(O)CC(O)CC(O)CC(O)CC3(O)CC(O)C(C(=O)OC)C(CC(O[C@@H]4O[C@H](C)[C@@H](O)[C@H](N)[C@@H]4O)/C=C/C=C/C=C/C=C/C=C/C=C/C=C/C2C)O3)cc1` (some centres undefined) here?
A: The Potency was “inactive”.

Q: Which Potency does the source give for `C[C@]12Cc3cn4c(nc3C=C1CCC1C2CC[C@@]2(C)[C@H]1CC[C@@]2(O)C#N)nc1ccccc14` (some centres undefined) here?
A: The Potency was 2 µM (active).

Q: For `Clc1cc(I)cc(Cl)c1NC1=NCCN1`, which Potency is on record?
A: The Potency was “inactive”.

Q: For `C[N+]1([O-])[C@@H]2CC[C@H]1CC(OC(=O)C(CO)c1ccccc1)C2` (some centres undefined), which Potency is on record?
A: Its Potency is “inactive”.

Q: With `CC1(C)[C@H](C=C(Cl)Cl)[C@H]1C(=O)OCc1c(F)c(F)cc(F)c1F` as the molecule, how does the Potency read?
A: Its Potency is “inactive”.

Q: With `C/C(O)=C(\C#N)C(=O)Nc1cc(Br)ccc1Br` as the molecule, how does the Potency read?
A: Its Potency is “inactive”.

Q: With `CCCN(CCC)CCc1c[nH]c2ccc(C(N)=O)cc12` as the molecule, how does the Potency read?
A: The Potency was 6.31 µM (active).

Q: Which Potency does the source give for `O=[N+]([O-])c1ccc(F)c([N+](=O)[O-])c1` here?
A: The Potency was “inactive”.

Q: For `CC(=O)Oc1ccc2c3c1O[C@H]1[C@@H](OC(C)=O)C=C[C@H]4[C@@H](C2)N(C)CC[C@@]341`, which Potency is on record?
A: The Potency was “inactive”.

Q: Which Potency does the source give for `[H+].[H+].[Hg+2].[O-]B([O-])[O-].[c-]1ccccc1` here?
A: The Potency was 10 µM (active).

Q: For `CCC(=O)O[C@]1(c2ccccc2)CCN(C)C[C@H]1C`, which Potency is on record?
A: The Potency was “inactive”.

Q: For `NC(N)=NOCC[C@H](N)C(=O)O`, which Potency is on record?
A: The Potency was “inactive”.

Q: For `C=C[C@H]1CN2CC[C@H]1C[C@@H]2[C@@H](O)c1ccnc2ccccc12`, which Potency is on record?
A: The Potency was 14.1 µM (active).

Q: With `CC(N)Cc1c[nH]c2ccc(OCc3cccs3)cc12` (centres undefined) as the molecule, how does the Potency read?
A: Its Potency is 2.82 µM (active).

Q: With `C[CH2][Hg][S]c1ccccc1C(=O)O` as the molecule, how does the Potency read?
A: Its Potency is “inactive”.

Q: With `C#CCN[C@H](C)Cc1ccccc1` as the molecule, how does the Potency read?
A: Its Potency is “inactive”.

Q: For `COc1ccc(CNC(=O)/C=C/c2ccc3[nH]cc(CCN(C)C)c3c2)cc1`, which Potency is on record?
A: Its Potency is 11.2 µM (active).

Q: Which Potency does the source give for `NC(=O)c1cc(N2CC2)c([N+](=O)[O-])cc1[N+](=O)[O-]` here?
A: The Potency was “inactive”.
